Results taken from PubChem BioAssay (NCI).
About 79,000 compounds went through this panel and 15% of them were active in at least one assay; those are over-represented in the sample as a whole. Unmarked numbers belong to inactive results. Activity calls are given as the source filed them. Rule as the data show it: active = growth inhibition above about 70%; inactive = the rest.

Columns and labels:
[1] = NCI Yeast Anticancer Drug Screen. Data for the rad50 strain (AID 155);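 also: 0% = growth of vehicle-only cultures of the same strain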; conditions: S. cerevisiae rad50 strain growth inhibition; at 50.0 µM; active compounds read high
Procedure, shortened: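 Readout: growth inhibition relative to vehicle-treated cultures. Compound exposure was carried out in a genetically defined yeast strain deficient in DNA damage repair.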

[2] = NCI Yeast Anticancer Drug Screen. Data for the mec2-1 strain (AID 157); conditions: S. cerevisiae mec2-1 strain, at 50.0 µM, active compounds read high
Procedure, shortened: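 Cells of the genetically defined mec2-1 yeast strain are incubated with test compound. Inhibition of growth is calculated against vehicle-treated controls.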

[3] = NCI Yeast Anticancer Drug Screen. Data for the sgs1 mgt1 strain (AID 161);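 also: 0% = growth of cultures given vehicle only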; conditions: S. cerevisiae sgs1 mgt1 strain, at 50.0 µM, active compounds read high
Procedure, shortened: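 Read-out: growth inhibition vs vehicle controls. Cells: mutant yeast strain deficient in DNA damage repair.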

[4] = NCI Yeast Anticancer Drug Screen. Data for the cln2 rad14 strain (AID 165);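 also: 0% = growth equal to vehicle treated cultures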; conditions: S. cerevisiae cln2 rad14 strain, at 50.0 µM, active compounds read high
Procedure, shortened: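 The screen exposed genetically defined yeast (cln2 rad14) to test compounds and scored growth inhibition relative to vehicle-treated controls.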

[5] = NCI Yeast Anticancer Drug Screen. Data for the bub3 strain (AID 167); conditions: S. cerevisiae bub3 mutant strain, at 50.0 µM, active compounds read high
Procedure, shortened: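 Readout: yeast growth inhibition, expressed relative to vehicle-only wells. The test organism is a mutant strain from a panel with lesions in DNA repair or checkpoint genes.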

[6] = NCI Yeast Anticancer Drug Screen. Data for the mlh1 rad18 strain (AID 175); conditions: S. cerevisiae mlh1 rad18 strain growth inhibition; at 50.0 µM; active compounds read high
Procedure, shortened: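 Compound-treated yeast growth, normalised to vehicle controls. Strain bears defined DNA repair mutations.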

Row | Structure (SMILES) | growth inhibition [1] | growth inhibition [2] | growth inhibition [3] | growth inhibition [4] | growth inhibition [5] | growth inhibition [6]
1 | O=[N+]([O-])c1ccc(NC2C(O)OC(CO)C(O)C2O)c([N+](=O)[O-])c1 (centres undefined) | 5.1% | -3.2% | 5.55% | -7.15% | 5.8% | -0.95%
2 | Cc1ccc(OS(=O)(=O)c2ccccc2)cc1 | 36% | 20.4% | 49.1% | -42.6% | 35.2% | 36.6%
3 | CC(=O)Nc1ccc2c(c1)Cc1cc(Cl)c(Cl)cc1-2 | 57.5% | -4.05% | 31.7% | -17.1% | -3.7% | 37.6%
4 | CC1=NOC2(C1)/C(=N/O)CCC/C2=N\O (centres undefined) | -3.65% | -25.1% | -1.5% | 20.9% | -11.6% | 0.45%
5 | C[C@H](CCC(=O)O)[C@H]1CC[C@H]2[C@@H]3[C@@H](O)C[C@@H]4C[C@H](O)CC[C@]4(C)[C@H]3C[C@H](O)[C@]12C | -3.3% | -7.05% | 11.1% | -20.6% | -14.7% | 7.8%
6 | C=CCOC(=O)Cc1ccccc1C(=O)OCC=C | -7.55% | -1.2% | -6.6% | -42.2% | 21.4% | -6.25%
7 | O=S=Nc1ccc([N+](=O)[O-])cc1Cl | 5.7% | -1.15% | -2.9% | -33.6% | 10.7% | 16.6%
8 | CCOC(=O)C(NC(=O)c1ccccc1)(N1CCN(c2cc3c(cc2F)c(=O)c(C(=O)O)cn3CC)CC1)C(F)(F)F (centres undefined) | -29.4% | -34.4% | -3.3% | -18.4% | -14.2% | -20.8%
9 | CCc1ccc(/C=C/C(=O)C(C)CN(C)C)cc1 (centres undefined) | -4.9% | 26.1% | -2.3% | 22.1% | 13.9% | 9.85%
10 | Cc1cc(C2(O)CCCc3ccccc32)[n+]([O-])cc1C (centres undefined) | -17.3% | -2.9% | -9.4% | -4.8% | 0.75% | 2.75%
11 | COC1OC2COC(C)(C)OC2C1OS(=O)(=O)c1ccc(C)cc1 (centres undefined) | -1.75% | 12.6% | 6.4% | -17.1% | -0.5% | 29.6%
12 | NNC(=O)C1CC1 | 0.5% | -25.9% | -5.65% | 2.8% | -14.1% | -4.55%
13 | CCCCCCCCCCNC(=O)CCC(NC(=O)c1ccc(N(C)Cc2cnc3nc(N)nc(N)c3n2)cc1)C(=O)NCCCCCCCCCC (centres undefined) | 5.7% | 3.35% | -4.15% | 6.1% | -13.2% | -3.65%
14 | C/C(=N/NC(=O)C(N)=O)C(CC(C(=O)Nc1ccccc1C)/C(C)=N\NC(=O)C(N)=O)C(=O)Nc1ccccc1C (centres undefined) | 0.75% | -0.6% | -8.1% | -12.2% | 8.05% | -12.6%
15 | COC(=O)CCC(CCc1ccccc1)(C(C)=O)C(C)=O | -2.4% | -13.1% | -16.5% | -4.05% | 19.3% | 7.7%
16 | FC(F)(F)c1cc(Cl)c2ccc3ccccc3c2n1 | 8.65% | 5.3% | 1.9% | -62.4% | 3.65% | -12.8%
17 | Cc1cccc(C)n1 | -1.85% | -22.1% | -3.15% | -1.85% | -6.55% | -21.4%
18 | C=CC(CCCC(C=C)OC(C)=O)OC(C)=O (centres undefined) | 2.2% | -4.95% | -0.65% | -18.1% | 5.6% | 5.5%
19 | CCCCCCCCCCCCCCCC[N+](C)(C)CCNC(C)=O | 99.2% (active) | 99.6% (active) | 99.7% (active) | 98.7% (active) | 99.2% (active) | 99.5% (active)
20 | Cn1c(=O)[nH]nc(Br)c1=O | 2.55% | -9.7% | -9% | -4.75% | -4.6% | -24.9%

Row | Structure (SMILES) | growth inhibition [1] | growth inhibition [2] | growth inhibition [3] | growth inhibition [4] | growth inhibition [5] | growth inhibition [6]
21 | Cc1cc(N(C)C)c([N+](=O)[O-])cc1C=O | 5.9% | 13.8% | -13.3% | -22.4% | -24.9% | -5.8%
22 | COC(=O)c1c2c(cc3c1CC1(Cc4ccccc4C1=O)C3)CCC2 (centres undefined) | -23.2% | 5.2% | 14.2% | -17.1% | 9.4% | -39.9%
23 | O=C(CC1CCCCC1)OCC1CCCO1 (centres undefined) | -7.1% | -25.6% | -18.4% | -4.15% | -6.95% | 4.55%
24 | C=CCN1C2Cc3cc(OC)c(OC)cc3C1Cc1cc(OC)c(OC)cc12 | 0.15% | -19.2% | -23.6% | -6.45% | -16.2% | -10.3%
25 | O=C(O)CCC(=O)c1ccc(O)cc1 | -0.2% | -27% | -7.1% | -14.7% | -14% | 13.6%
26 | CCCOC1OC(CS(=O)(=O)O)C(OC(C)=O)C(OC(C)=O)C1OC(C)=O (centres undefined) | 3.25% | 3.1% | 8.4% | 18% | 2.4% | 5.95%
27 | CCOC(=O)c1cc2ccccc2nc1N | 0% | 3.45% | -7.15% | -21.5% | -17.1% | 1.1%
28 | CN(Cc1ccccc1)C(OCc1ccccc1)c1ccccc1 (centres undefined) | 3.15% | -13% | 10.1% | -8.3% | 20.4% | 5.4%
29 | CCNc1nc(C)nc2c1cnn2-c1ccccc1 | -16.1% | -12.6% | -6.75% | -56.5% | -4.8% | -9.75%
30 | CSC(=N\N=C\c1c(F)cccc1Cl)/N=C/N(C)C | 8.7% | -4.1% | 12.7% | 14.8% | -2.85% | 4%
31 | Cc1ccc(S(=O)(=O)NNC(=O)c2cc(C(=O)NNS(=O)(=O)c3ccc(C)cc3)c(C)nc2C)cc1 | -1.95% | 5.3% | 6.9% | 21.8% | 8.3% | -7.8%
32 | Cc1cc(O)c([N+](=O)[O-])c(C)c1[N+](=O)[O-] | 2.2% | 35.2% | 3.5% | 41.2% | 39.3% | 0.25%
33 | CN(C)CC(CCC(=O)c1ccccc1)C(=O)c1ccccc1 (centres undefined) | 8.05% | 15.8% | 26.2% | -45.8% | 14.2% | 5.5%
34 | C[C@@H]1CN[C@@H](C)CN1 | -35.2% | -30.3% | -17.4% | -8.25% | -0.6% | 3.8%
35 | COc1cc(OC)c(N=Nc2c(C)nc(N)nc2-c2ccccc2)cc1Cl | 44.6% | 5.45% | 19.2% | 20.3% | 4.6% | 23.9%
36 | C/C(=N\[N+](C)(C)C)c1ccc2ccccc2c1 | 9.65% | -2.45% | -1.6% | 5.5% | -6% | -9.6%
37 | O=C(CC(=O)c1ccc(-c2ccc(C(=O)CC(=O)c3ccccc3)cc2)cc1)c1ccccc1 | -16.4% | -11% | -20.4% | -34.4% | -1.8% | -10.7%
38 | c1ccc2c(c1)C[N+]1(CCCCCC1)C2 | 7% | 6.05% | 11% | -10.3% | 1.05% | 10.7%
39 | Cc1cc(Cl)ccc1C(=O)O | -0.9% | 9.7% | 13.3% | 1.35% | -12.8% | 20.2%
